Test results taken from PubChem BioAssay (Tox21).
“And” between values parts separate entries of the source, which are not always exact repeats. Equal values may be shown once. Records with an inconclusive call do not appear. Where a call stands in place of a potency, no number is given. The source made the active and inactive calls. The call rests on the fitted dose curve; in most records, active means well fitted inhibition curve with a large enough effect in the repeat runs; inconclusive means weak or mixed curves; inactive means no such curve, though single readings can be large or run the other way.

Target: Cytochrome P450 3A4 (Homo sapiens) (UniProt P08684)
Assay: Cytochrome P450 Family 3 Subfamily A Member 4 (CYP3A4) small molecule antagonists: luciferase reporter qHTS assay (AID 1671201); further: nearly all actives have a fitted effect of over 50% in size
Details: P450-Glo CYP3A4 enzyme, luciferin luminescence, 1 h; series mostly up to 115 µM
Excerpt: National Center for Advancing Translational Sciences [NCATS]
U.S. Environmental Protection Agency [EPA]
National Institutes of Environmental Health Sciences [NIEHS]
National Toxicology Program [NTP]
U.S. Food and Drug Administration [FDA]
Cytochrome P450 (CYP) enzymes are membrane-bound hemeproteins that play a key role in metabolism of drugs and xenobiotics. Evaluation of the effect of chemicals on CYP isozymes is useful to minimize the adverse drug reactions and toxicities in drug development process. Tox21 chemicals were tested for their effect on CYP enzyme activities by using P450-Glo (TM) screening systems (Promega Corporation, Madison, WI). These systems provide a luminescent method containing proluciferin substrates and are converted to luciferin products by CYP isozymes. The luciferin products formed are detected with a luciferin detection reagent, and the amount of light produced is proportional to CYP activity. P450-Glo (TM) CYP3A4 screening system (Catalog. No. V9910) was used to detect the compounds that interfere in CYP3A4 activity. The positive control compound used for CYP3A4 assay is ketoconazole (Sigma-Aldrich, St. Louis, MO).
Tox21 Assay Protocol Summary:
Two ul of enzyme-substrate mix was dispensed into medium binding white/solid 1536-well plates (Greiner Bio-One North America Inc., Monroe, NC) using a BioRaptr Flying Reagent Dispenser (FRD, Beckman Coulter, Brea, CA). Compounds dissolved in DMSO and positive control (ketoconazole) were transferred to the assay plates at 23 nl using a Pintool station (Wako, San Diego, CA). The assay plates were incubated at room temperature for 10 min. Then 2 ul of NADPH regeneration solution was added to each well of the assay plates using an FRD and incubated at room temperature for 1 h. The reaction was stopped by adding 4 ul of detection reagent using an FRD and after 20 min incubation at room temperature the luminescence signal was measured using a ViewLux plate reader (Perkin Elmer, Shelton, CT). Data were expressed as relative luminescence units.
Potency means the concentration at half of the fitted maximal effect.

Sequence of Cytochrome P450 3A4 (Homo sapiens) (P08684 whole entry, looked up): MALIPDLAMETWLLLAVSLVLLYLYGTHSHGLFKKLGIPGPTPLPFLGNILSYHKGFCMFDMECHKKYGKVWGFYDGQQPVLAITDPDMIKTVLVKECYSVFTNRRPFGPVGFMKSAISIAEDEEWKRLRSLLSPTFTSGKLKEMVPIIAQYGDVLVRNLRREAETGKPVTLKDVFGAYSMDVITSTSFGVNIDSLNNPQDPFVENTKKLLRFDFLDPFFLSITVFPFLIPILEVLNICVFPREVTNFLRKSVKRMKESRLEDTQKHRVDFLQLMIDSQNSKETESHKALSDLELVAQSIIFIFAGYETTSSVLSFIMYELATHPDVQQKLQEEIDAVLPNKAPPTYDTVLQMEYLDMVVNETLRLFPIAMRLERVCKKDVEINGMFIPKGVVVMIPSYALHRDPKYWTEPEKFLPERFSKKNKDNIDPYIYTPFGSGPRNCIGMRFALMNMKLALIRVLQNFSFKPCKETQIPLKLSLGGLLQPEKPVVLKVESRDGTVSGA

Structure (SMILES) | Potency
CCOc1cccc(C2(N3CCN(c4ccccc4)CC3)CCC(C)CC2)c1 (stereo not given) | inactive
CC(Cl)C(=O)O (stereo not given) | inactive
Nc1ccc2c(c1)Cc1ccccc1-2 | 14.1 µM (active)
Nc1cccc2ccccc12 | 35.6 µM (active)
OCC1CO1 (stereo not given) | inactive
CC(C)CCCCCCCOC(=O)c1ccccc1C(=O)OCCCCCCCC(C)C | inactive
O=C(O)COc1cc(Cl)c(Cl)cc1Cl | inactive
CCOC(=O)C1OC1(C)c1ccccc1 (stereo not given) | inactive
NNCCO | inactive
FC(F)OC(F)(F)C(F)Cl (stereo not given) | inactive
O=P(OCC(Br)CBr)(OCC(Br)CBr)OCC(Br)CBr (stereo not given) | 2.55 µM (active) and 7.56 µM (active)
C=CCSSCC=C | inactive
O=C(N/N=C/c1ccc([N+](=O)[O-])o1)c1cc([N+](=O)[O-])cc([N+](=O)[O-])c1O | inactive
CN1CC[C@]23c4c5ccc(O)c4O[C@H]2[C@@H](O)CC[C@H]3[C@H]1C5 | inactive
CC(C)(C)OOC(C)(C)CCC(C)(C)OOC(C)(C)C | inactive
CCCCC#N | inactive
Clc1ccccc1 | inactive
CC(C)(C)CC(C)(C)c1ccc(O)cc1 | inactive
CCCCC(CC)COC(=O)c1c(Br)c(Br)c(Br)c(Br)c1C(=O)OCC(CC)CCCC (stereo not given) | inactive
C[Si](Cn1cncn1)(c1ccc(F)cc1)c1ccc(F)cc1 | 104 nM (active) and 126 nM (active)

Structure (SMILES) | Potency
CCCSP(=S)(OCC)Oc1ccc(SC)cc1 (stereo not given) | 3.17 µM (active)
COc1cc(C[C@@H](C)N)c(OC)cc1Br | inactive
CCCCCBr | inactive
COc1ccccc1N1CCNCC1 | inactive
OCCSSCCO | inactive
O=C=NC1CCCCC1 | inactive
CCCCCCCCCCCCN(C)C | inactive
Nc1ccccc1C(=O)OCC(O)CO (stereo not given) | inactive
O=C(CCl)CCl | inactive
CCCCNC(=O)OCC#CI | 3.54 µM (active) and 5.64 µM (active)
N#CC1(N=NC2(C#N)CCCCC2)CCCCC1 | 11.2 µM (active)
N#CC(C#N)=C(C#N)C#N | 20.9 µM (active)
c1ccc2sc(SNC3CCCCC3)nc2c1 | inactive
CCC[N+](CCC)(CCC)CCC | inactive
O=C(O)C(F)(F)C(F)(F)C(F)(F)C(F)(F)C(F)(F)F | inactive
CC(=O)OC(c1ccccc1)C(Cl)(Cl)Cl (stereo not given) | inactive
CCC(C)Cl (stereo not given) | inactive
O=[N+]([O-])O[C@H]1CO[C@H]2[C@@H]1OC[C@H]2O[N+](=O)[O-] | inactive
O=C1c2ccccc2C(=O)N1SC(Cl)(Cl)Cl | inactive
C=CCc1ccc(OC(=O)Cc2ccccc2)c(OC)c1 | 11.2 µM (active)
